# Records with an inconclusive call do not appear. The source made the active and inactive calls. Calls follow the shape of the dose curve; as a rule, active = well fitted cell-killing curve with a large enough effect in the repeat runs; inconclusive = weak or mixed curves, or effect the other way; inactive = flat fitted curve, though single readings scatter.
# Experiment: qHTS RealTime-Glo MT Cell Viability Assay in HepG2 cells - 40 hour (AID 1224870); also: nearly all actives have a fitted effect of over 50% in size
# Conditions: RealTime-Glo luminescence; series mostly up to 76.8 µM; activity change, negative = cytotoxic: at the top concentration
# From the text: National Center for Advancing Translational Sciences [NCATS]
# NIH Chemical Genomics Center [NCGC]
# U.S. Environmental Protection Agency [EPA]
# National Institutes of Environmental Health Sciences [NIEHS]
# National Toxicology Program [NTP]
# U.S. Food and Drug Administration [FDA]
# Measure of cell viability is critical in the cell-base assay. Analysis of cell viability is necessary for the characterization of cell responses to cytotoxic drugs and environmental stress. A RealTime-Glo MT Cell Viability Assay to monitor cell viability in real time of continues cell culture during 40 hours of compound treatment was used to screen Tox21 10K library compounds in HepG2 cells. The RealTime-Glo MT Cell Viability Assay is a nonlytic, homogeneous, bioluminescent method to measure cell viability in real time using a simple, plate-based method. The assay involves adding NanoLuc luciferase and a cell-permeant prosubstrate to cells in culture. Viable cells reduce the proprietary prosubstrate to generate a substrate for NanoLuc luciferase. This substrate diffuses from cells into the surrounding culture medium, where it is rapidly used by the NanoLuc Enzyme to produce a luminescent signal. The signal correlates with the number of viable cells, making the assay well suited for cytotoxicity studies.
# Tox21 Assay Protocol Summary:
# The mixture of HepG2 cell suspension and reagents were dispensed at 600cells/6 ul/well in 1536-well tissue culture treated black solid bottom plates using a Multidrop dispenser. After the assay plates were incubated at a 37 C/5% CO2 incubator for 5 hours, 23 nL of compounds dissolved in DMSO, positive and negative controls was transferred to the assay plate by a pintool work station. The plates were incubated at 37 C for 40 hours. The luminescence intensity were measured at 0h, 8h, 16h, 24h, 32h and 40h time points using ViewLux plate reader during compound treatment.
# % is scaled to controls: 0 for no effect and ±100 for the full control effect.
row,Compound,"activity change, negative = cytotoxic"
1,C=C(C)C(=O)OCCOCCOCCOCCOC(=O)C(=C)C,3.42% (inactive)
2,CN(C)CCN(C)CCN(C)C,1.28% (inactive)
3,N[C@H](C(=O)O)[C@@H](O)c1ccc(O)c(O)c1,0.2% [at 35.3 µM] (inactive)
4,C[C@@H]1CCC[C@H](C)N1,1.94% [at 35.3 µM] (inactive)
5,COc1cc(C(=O)OC(COCCC(C)C)CN2CCOCC2)cc(OC)c1OC (stereo not given),1.52% [at 35.3 µM] (inactive)
6,CC(=O)c1cnccn1,1.95% (inactive)
7,CC(=O)OCC(=O)[C@@]1(O)[C@H](C)C[C@H]2[C@@H]3CCC4=CC(=O)C=C[C@]4(C)[C@@]3(F)[C@@H](O)C[C@@]21C,-1.89% [at 35.3 µM] (inactive)
8,O=C(c1ccccc1)C1(O)CCCCC1,1.91% (inactive)
9,Nc1c2c(nc3c1CCC3)CCCC2,-2.11% [at 35.3 µM] (inactive)
10,Cc1c(N)c(=O)n(-c2ccccc2)n1C,4.1% [at 35.3 µM] (inactive)
11,CN1CC(=O)N/C1=N/C(=O)Nc1cccc(Cl)c1,0.194% [at 35.3 µM] (inactive)
12,NC(=O)N1c2ccccc2CC(=O)c2ccccc21,0.0898% [at 35.3 µM] (inactive)
13,CCCO[Si](OCCC)(OCCC)OCCC,-4.14% (inactive)
14,Cc1nc(C2CCCCC2)c(-c2ccc(S(N)(=O)=O)c(F)c2)o1,-3.53% [at 35.3 µM] (inactive)
15,O=C(O)CNC(=O)c1ccccc1,3.67% [at 35.3 µM] (inactive)
16,COc1cccc(OC)c1C(=O)N[C@@H]1C(=O)N2[C@@H]1SC(C)(C)[C@@H]2C(=O)O,6.14% [at 35.3 µM] (inactive)
17,CC(C)CC(C)(N)C#N (stereo not given),0.509% (inactive)
18,O=S(=O)(O)c1cccc2ccccc12,-0.951% (inactive)
19,CCCCCCCCCCCCSC,-1.22% (inactive)
20,CO/N=C(\C(=O)N[C@@H]1C(=O)N2C(C(=O)O)=C(CSc3nc(=O)c(O)nn3C)CS[C@H]12)c1csc(N)n1,0.369% [at 35.3 µM] (inactive)

row,Compound,"activity change, negative = cytotoxic"
1,CCN1CCOCC1,0.12% (inactive)
2,CC12CCC(C(=O)C1=O)C2(C)C (stereo not given),-2.21% (inactive)
3,CC(=O)O[C@@]12CO[C@@H]1C[C@H](O)[C@@]1(C)C(=O)[C@H](O)C3=C(C)[C@@H](OC(=O)[C@H](O)[C@@H](NC(=O)OC(C)(C)C)c4ccccc4)C[C@@](O)([C@@H](OC(=O)c4ccccc4)[C@H]21)C3(C)C,-11.9% [at 35.3 µM] (inactive)
4,CCOc1ccccc1OCC,-0.0694% (inactive)
5,CCC(C(=O)NC(=O)NC(C)=O)c1ccccc1 (stereo not given),-2.81% [at 35.3 µM] (inactive)
6,CC(=O)N[C@H]1[C@H]([C@H](O)[C@H](O)CO)OC(C(=O)O)=C[C@@H]1N=C(N)N,0.431% [at 35.3 µM] (inactive)
7,COc1c(N2CCNC(C)C2)c(F)cc2c(=O)c(C(=O)O)cn(C3CC3)c12 (stereo not given),1.07% [at 35.3 µM] (inactive)
8,CC(CO)(CO)[N+](=O)[O-],0.895% (inactive)
9,CCOC(=O)c1ccccc1,1.47% (inactive)
10,CC(C)C[C@@H](N)C(=O)O,2.01% [at 15.8 µM] (inactive)
11,CCOc1ccc2nc(S(N)(=O)=O)sc2c1,-0.332% [at 35.3 µM] (inactive)
12,NC(=O)NC1N=C([O][Al])NC1=O (stereo not given),2.21% [at 35.3 µM] (inactive)
13,O=C(O)CC(C(=O)O)S(=O)(=O)O (stereo not given),2.66% (inactive)
14,Nc1ccccn1,-4.33% (inactive)
15,CC(C)COC(=O)c1ccc(N)cc1,3.3% [at 35.3 µM] (inactive)
16,CCCCc1ccc2c(n1)[C@@H](c1ccc(OC)cc1C[C@H](C)C(=O)O)[C@H](C(=O)O)[C@H]2c1ccc2c(c1)OCO2,1.98% (inactive)
17,O=C1c2ccccc2C(=O)c2cc(O)ccc21,-0.258% (inactive)
18,COc1cc(C)nc(-n2nc(C)cc2OC)n1,2.09% [at 35.3 µM] (inactive)
19,CCC(=O)OCc1ccccc1,2.99% (inactive)
20,CC(C)NNC(=O)c1ccncc1,0.478% [at 35.3 µM] (inactive)

# From PubChem BioAssay (Tox21)
